Out of some 5,500 compounds screened, about 2,000 (36%) were called active. Another 18% or so got no clear call; they are omitted. No stated cut-off is given here; in the data, active means normalized growth mostly below about 0.91 (no sharp cut-off); inconclusive means no clear call, values can overlap the other calls; inactive means mostly above about 0.92. The list shows a part of the results.
Test: chemical genetic growth profiling, strain panel (AID 1159580);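 further: tested at 20 µM; growth read once vehicle control cultures reached saturation at 30 °C; 1 = growth at the plate median or of vehicle wells; lower values mean less growth of the strain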
Conditions: growth OD
[1] = S. cerevisiae deletion strains, locus YAR019C, strain CDC15, hits give low values
[2] = S. cerevisiae deletion strains, locus YBL105C, strain PKC1, hits give low values
[3] = S. cerevisiae deletion strains, locus YBR135W, strain CKS1, hits give low values
[4] = S. cerevisiae deletion strains, locus YBR136W, strain MEC1, hits give low values
[5] = S. cerevisiae deletion strains, locus YBR160W, strain CDC28, hits give low values
[6] = S. cerevisiae deletion strains, locus YDL017W, strain CDC7, hits give low values
[7] = S. cerevisiae deletion strains, locus YDL028C, strain MPS1, hits give low values
[8] = S. cerevisiae deletion strains, locus YDL101C, strain DUN1, hits give low values
[9] = S. cerevisiae deletion strains, locus YDL108W, strain KIN28, hits give low values
[10] = S. cerevisiae deletion strains, locus YDL132W, strain cdc53, hits give low values
[11] = S. cerevisiae deletion strains, locus YDL214C, strain PRR2, hits give low values
[12] = S. cerevisiae deletion strains, locus YDR052C, strain DBF4, hits give low values
[13] = S. cerevisiae deletion strains, locus YDR054C, strain cdc34, hits give low values
[14] = S. cerevisiae deletion strains, locus YDR226W, strain ADK1, hits give low values
[15] = S. cerevisiae deletion strains, locus YDR477W, strain SNF1, hits give low values
[16] = S. cerevisiae deletion strains, locus YER123W, strain YCK3, hits give low values
[17] = S. cerevisiae deletion strains, locus YER133W, strain GLC7, hits give low values
[18] = S. cerevisiae deletion strains, locus YFL009W, strain cdc4, hits give low values
[19] = S. cerevisiae deletion strains, locus YFL029C, strain CAK1, hits give low values
[20] = S. cerevisiae deletion strains, locus YFR003C, strain YPI1, hits give low values
[21] = S. cerevisiae deletion strains, locus YFR019W, strain FAB1, hits give low values
[22] = S. cerevisiae deletion strains, locus YFR028C, strain CDC14, hits give low values
[23] = S. cerevisiae deletion strains, locus YGR040W, strain KSS1, hits give low values
[24] = S. cerevisiae deletion strains, locus YGR052W, strain FMP48, hits give low values
[25] = S. cerevisiae deletion strains, locus YGR092W, strain DBF2, hits give low values
[26] = S. cerevisiae deletion strains, locus YHR030C, strain SLT2, hits give low values
[27] = S. cerevisiae deletion strains, locus YHR079C, strain IRE1, hits give low values
[28] = S. cerevisiae deletion strains, locus YHR082C, strain KSP1, hits give low values
[29] = S. cerevisiae deletion strains, locus YHR205W, strain SCH9, hits give low values
[30] = S. cerevisiae deletion strains, locus YIL147C, strain SLN1, hits give low values
[31] = S. cerevisiae deletion strains, locus YJL095W, strain BCK1, hits give low values
[32] = S. cerevisiae deletion strains, locus YJL128C, strain PBS2, hits give low values
[33] = S. cerevisiae deletion strains, locus YJL157C, strain FAR1, hits give low values
[34] = S. cerevisiae deletion strains, locus YJR016C, strain ILV3, hits give low values
[35] = S. cerevisiae deletion strains, locus YJR066W, strain TOR1 (second series), hits give low values
[36] = S. cerevisiae deletion strains, locus YJR066W, strain TOR1, hits give low values
[37] = S. cerevisiae deletion strains, locus YKL048C, strain ELM1, hits give low values
[38] = S. cerevisiae deletion strains, locus YKL067W, strain YNK1, hits give low values
[39] = S. cerevisiae deletion strains, locus YKL101W, strain HSL1, hits give low values
[40] = S. cerevisiae deletion strains, locus YKL193C, strain SDS22, hits give low values
[41] = S. cerevisiae deletion strains, locus YKL203C, strain TOR2, hits give low values
[42] = S. cerevisiae deletion strains, locus YLR113W, strain HOG1, hits give low values
[43] = S. cerevisiae deletion strains, locus YLR133W, strain CKI1, hits give low values
[44] = S. cerevisiae deletion strains, locus YLR403W, strain SFP1, hits give low values
[45] = S. cerevisiae deletion strains, locus YML070W, strain DAK1, hits give low values
[46] = S. cerevisiae deletion strains, locus YMR001C, strain CDC5, hits give low values
[47] = S. cerevisiae deletion strains, locus YMR205C, strain PFK2 (second series), hits give low values
[48] = S. cerevisiae deletion strains, locus YMR277W, strain FCP1, hits give low values
[49] = S. cerevisiae deletion strains, locus YNL006W, strain LST8, hits give low values
[50] = S. cerevisiae deletion strains, locus YNL020C, strain ARK1, hits give low values
[51] = S. cerevisiae deletion strains, locus YNL161W, strain CBK1, hits give low values
[52] = S. cerevisiae deletion strains, locus YNL183C, strain NPR1, hits give low values
[53] = S. cerevisiae deletion strains, locus YNL207W, strain RIO2, hits give low values
[54] = S. cerevisiae deletion strains, locus YNL222W, strain SSU72, hits give low values
[55] = S. cerevisiae deletion strains, locus YNL307C, strain MCK1 (second series), hits give low values
[56] = S. cerevisiae deletion strains, locus YOL078W, strain AVO1, hits give low values
[57] = S. cerevisiae deletion strains, locus YOL136C, strain PFK27, hits give low values
[58] = S. cerevisiae deletion strains, locus YOR061W, strain CKA2, hits give low values
[59] = S. cerevisiae deletion strains, locus YOR119C, strain RIO1, hits give low values
[60] = S. cerevisiae deletion strains, locus YOR231W, strain MKK1, hits give low values
[61] = S. cerevisiae deletion strains, locus YOR329C, strain SCD5, hits give low values
[62] = S. cerevisiae deletion strains, locus YPL031C, strain PHO85, hits give low values
[63] = S. cerevisiae deletion strains, locus YPL153C, strain RAD53, hits give low values
[64] = S. cerevisiae deletion strains, locus YPL204W, strain HRR25, hits give low values
[65] = S. cerevisiae deletion strains, locus YPL209C, strain IPL1, hits give low values
[66] = S. cerevisiae deletion strains, locus YPL256C, strain CLN2, hits give low values
[67] = S. cerevisiae deletion strains, locus YPR025C, strain CCL1, hits give low values
[68] = S. cerevisiae deletion strains, locus YPR106W, strain ISR1, hits give low values
[69] = S. cerevisiae deletion strains, locus YPR111W, strain DBF20, hits give low values
[70] = S. cerevisiae deletion strains, strain NNK1, hits give low values
[71] = S. cerevisiae deletion strains, strain TSCII, hits give low values
[72] = S. cerevisiae deletion strains, locus YAL013W, strain DEP1, hits give low values
[73] = S. cerevisiae deletion strains, locus YBR229C, strain ROT2, hits give low values
[74] = S. cerevisiae deletion strains, locus YDL134C, strain PPH21, hits give low values
[75] = S. cerevisiae deletion strains, locus YDR150W, strain NUM1, hits give low values
[76] = S. cerevisiae deletion strains, locus YEL061C, strain CIN8, hits give low values
[77] = S. cerevisiae deletion strains, locus YGR078C, strain PAC10, hits give low values
[78] = S. cerevisiae deletion strains, locus YHR087W, strain rtc3, hits give low values
[79] = S. cerevisiae deletion strains, locus YJR043C, strain POL32, hits give low values
[80] = S. cerevisiae deletion strains, locus YJR075W, strain HOC1, hits give low values
[81] = S. cerevisiae deletion strains, locus YLR039C, strain RIC1, hits give low values
[82] = S. cerevisiae deletion strains, locus YLR058C, strain SHM2 (second series), hits give low values
[83] = S. cerevisiae deletion strains, locus YLR085C, strain ARP6, hits give low values
[84] = S. cerevisiae deletion strains, locus YLR262C, strain YPT6, hits give low values
[85] = S. cerevisiae deletion strains, locus YML094W, strain GIM5, hits give low values
[86] = S. cerevisiae deletion strains, locus YMR219W, strain ESC1, hits give low values
[87] = S. cerevisiae deletion strains, locus YMR263W, strain SAP30, hits give low values
[88] = S. cerevisiae deletion strains, locus YNL153C, strain GIM3, hits give low values
[89] = S. cerevisiae deletion strains, locus YNL298W, strain CLA4 (second series), hits give low values
[90] = S. cerevisiae deletion strains, locus YNL322C, strain KRE1, hits give low values
[91] = S. cerevisiae deletion strains, locus YNR030W, strain Alg12, hits give low values
[92] = S. cerevisiae deletion strains, locus YOL006C, strain TOP1, hits give low values
[93] = S. cerevisiae deletion strains, locus YPL055C, strain LGE1, hits give low values
[94] = S. cerevisiae deletion strains, locus YPL241C, strain CIN2, hits give low values
[95] = S. cerevisiae deletion strains, locus YPR135W, strain CTF4, hits give low values

Measured: normalized growth

CC1CCc2c(sc3ncnc(Sc4ccccc4)c23)C1 (centres undefined)
active: [26] 1.19 [resistant]
inactive: [1] 0.992 | [2] 0.972 | [3] 0.979 | [4] 0.978 | [5] 0.983 | [6] 0.981 | [7] 0.978 | [8] 0.978 | [9] 0.976 | [10] 0.977 | [11] 0.945 | [12] 0.98 | [13] 0.981 | [14] 0.979 | [15] 0.952 | [16] 0.926 | [17] 0.956 | [18] 0.983 | [19] 0.987 | [20] 0.977 | [21] 0.966 | [22] 0.975 | [23] 0.937 | [24] 1 | [25] 0.991 | [27] 1.11 | [28] 1.06 | [29] 0.992 | [30] 0.977 | [31] 0.996 | [32] 0.94 | [33] 0.962 | [34] 0.984 | [35] 0.948 | [36] 1.09 | [37] 0.966 | [38] 0.948 | [39] 0.931 | [40] 0.983 | [41] 1.04 | [42] 0.886 | [43] 0.946 | [44] 0.968 | [45] 0.936 | [46] 0.984 | [47] 0.95 | [48] 0.98 | [49] 0.99 | [50] 0.943 | [51] 0.98 | [52] 1.03 | [53] 0.976 | [54] 0.989 | [55] 0.969 | [56] 0.976 | [57] 0.913 | [58] 0.935 | [59] 1.02 | [60] 0.925 | [61] 0.983 | [62] 0.945 | [63] 0.941 | [64] 0.92 | [65] 0.982 | [66] 1.02 | [67] 0.982 | [68] 0.984 | [69] 0.96 | [70] 0.981 | [71] 0.979

Cc1ccc(C(=O)NNC(=O)c2ccncc2)c(C)c1
inactive: [72] 0.994 | [73] 0.993 | S. cerevisiae deletion strains, locus YCL061C, strain MRC1, hits give low values 1.01 | [8] 1.02 | [74] 1 | [75] 0.925 | [76] 0.993 | [77] 1 | S. cerevisiae deletion strains, locus YGR229C, strain SMI1, hits give low values 1.01 | [26] 1.01 | [78] 1 | [79] 1.01 | [80] 1.03 | S. cerevisiae deletion strains, locus YKL190W, strain CNB1, hits give low values 1.01 | [81] 1.03 | [82] 0.994 | [83] 0.98 | [84] 1.02 | [85] 0.983 | [86] 0.988 | [87] 0.965 | S. cerevisiae deletion strains, locus YMR307W, strain GAS1, hits give low values 1.01 | [88] 1.01 | [89] 1.03 | [90] 0.991 | [91] 1.01 | [92] 1.06 | [93] 0.934 | [94] 0.998 | [95] 1.08 | S. cerevisiae strains, strain wild type, hits give low values 1.01

Cc1ccc(C(=O)Nc2ccc3ccccc3n2)cc1
active: [42] 0.857
inactive: [1] 0.956 | [2] 0.954 | [3] 0.958 | [4] 0.965 | [5] 0.95 | [6] 0.964 | [7] 0.964 | [8] 0.96 | [9] 0.963 | [10] 0.96 | [11] 0.92 | [12] 0.976 | [13] 0.94 | [14] 0.956 | [15] 0.937 | [16] 0.906 | [17] 0.929 | [18] 0.954 | [19] 0.956 | [20] 0.961 | [21] 0.983 | [22] 0.944 | [23] 0.925 | [24] 0.99 | [25] 0.892 | [26] 0.938 | [27] 0.933 | [28] 0.994 | [29] 0.954 | [30] 0.963 | [31] 0.952 | [32] 0.954 | [33] 0.917 | [34] 0.946 | [35] 0.918 | [36] 0.978 | [37] 0.948 | [38] 0.93 | [39] 0.95 | [40] 0.957 | [41] 0.986 | [43] 0.944 | [44] 0.934 | [45] 0.901 | [46] 0.966 | [47] 0.941 | [48] 0.956 | [49] 0.966 | [50] 0.947 | [51] 0.944 | [52] 0.959 | [53] 0.964 | [54] 0.95 | [55] 0.93 | [56] 0.958 | [57] 0.92 | [58] 0.964 | [59] 1.01 | [60] 0.921 | [61] 0.962 | [62] 0.948 | [63] 0.928 | [64] 0.937 | [65] 0.949 | [66] 0.876 | [67] 0.959 | [68] 0.949 | [69] 0.945 | [70] 0.956 | [71] 0.957

COC(=O)Cc1nc(NC(=O)c2ccccc2)sc1C
inactive: [72] 1.02 | [73] 1 | [8] 0.972 | [74] 1.01 | [75] 0.994 | [76] 1.02 | [77] 0.999 | [26] 0.977 | [78] 0.98 | [79] 1.01 | [80] 1 | [81] 1.02 | [82] 1 | [83] 0.889 | [84] 1.12 | [85] 0.948 | [86] 0.994 | [87] 1 | [88] 1 | [89] 1.02 | [90] 1.01 | [91] 0.983 | [92] 0.976 | [93] 0.927 | [94] 0.944 | [95] 1

Source: PubChem BioAssay AID1159580 (chemical genetic matrix, 2015)
